This is a sample that favours compounds with a hit; in the whole collection about 6.7% have one here.
C diff HTS: blocks growth of Clostridium difficile; Clostridium difficile clinical isolate growth, OD600, 24 h; active compounds read low; growth activity, negative = inhibition, % at 16 µg/mL (by protocol); actives 0.25% (n = 86,000); AID 1259249;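 active = mean growth activity at or below -80% and every replicate also at or below -80%; inconclusive = mean at or below -80% but some replicate above -80%; inactive = mean growth activity above -80%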;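 also: 0% = DMSO wells and -100% = levofloxacin 16 µg/mL wells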
T cruzi growth-1: inhibitors of T. cruzi proliferation; T. cruzi beta-gal in NIH3T3, GalScreen luminescence, 90 h; inhibition, % at 8.34 µM; actives 5.9% (n = 77,000);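 active = mean inhibition above about 93%, with at least 55% of replicates each passing it, limit read from the data, passing the limit was not always enough; inconclusive = only one of those two conditions holds; inactive = neither condition holds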
Pf Dd2 inh: inhibitors of Plasmodium falciparum Dd2 growth; activity change, % at 10 µM; AID 1159554; P. falciparum Dd2 growth, SYBR Green, 72 h; active compounds read low; actives 2.3% (n = 94,000); in the data active = activity change below about -80%; inconclusive = no clear call, values can overlap the other calls
T cruzi growth-2: inhibitors of T. cruzi proliferation; actives 72% (n = 5,600); inhibition, % at 8.35 µM; shares compounds with T cruzi growth-1; T. cruzi beta-gal in NIH3T3, GalScreen luminescence, 90 h;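 active = mean replicate inhibition above about 95% and at least 55% of replicates individually reaching it, limit read from the data; inconclusive = only one of the two criteria is met; inactive = neither criterion is met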
T cruzi growth-3: blocks T. cruzi growth in NIH3T3 host cells; shares compounds with T cruzi growth-1; T. cruzi beta-gal in NIH3T3, GalScreen luminescence, 90 h; inhibition, % at 2.09 µM; actives 21% (n = 5,600);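 active = mean inhibition above about 95%, with at least 55% of replicates also reaching it, limit read from the data; inconclusive = meets just one of the two conditions; inactive = meets neither condition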;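 also: plate controls were neutral control median for no effect and positive control median for full effect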
3T3 cytotox: cytotoxicity in mouse NIH/3T3 fibroblasts; shares compounds with T cruzi growth-1; NIH/3T3 viability, CellTiter-Glo ATP luminescence, 90 h; cytotoxicity (signal decrease), % at 8.35 µM; actives 14% (n = 5,600); AID 651742;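 active = mean signal decrease across replicates above about 35% based on untreated-well scatter, with enough replicates individually passing, limit read from the data; inconclusive = no rule stated though some were filed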;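 also: 0% = median of neutral control wells and 100% = median of positive control wells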
3T3 cytotox 2: NIH/3T3 (mouse) viability loss; AID 651744; actives 56% (n = 5,600); shares compounds with T cruzi growth-1; NIH/3T3 viability, CellTiter-Glo ATP luminescence, 90 h; inhibition, % at 24.9 µM;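 active = mean loss of cell viability signal at or above a set limit, and enough replicates individually reaching it; inconclusive = meets only the mean limit or only the replicate share; inactive = meets neither condition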;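 also: 0% = median of neutral control wells and 100% = median of positive control wells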
The depositor's hits bear a star; ? = inconclusive; . = no result shown; ! = not active in a repeat.

SMILES	C diff HTS	T cruzi growth-1	Pf Dd2 inh	T cruzi growth-2	T cruzi growth-3	3T3 cytotox	3T3 cytotox 2
O=C(C1CCC1)N1CCCCN2[C@H](CO)[C@H](c3ccc(C#CC4(O)CCCC4)cc3)[C@H]2C1	-4	101*	24	?	71	5	5
C[C@H](CO)N1C[C@H](C)[C@@H](CN(C)Cc2ccccc2)OCCCC[C@H](C)Oc2ccc(N(C)C)cc2C1=O	-3	100*!	-13	32	1	-9	-3
COCC#Cc1ccc2c(c1)O[C@@H](CN(C)S(=O)(=O)c1ccc(C)cc1)[C@@H](C)CN([C@@H](C)CO)S2(=O)=O	4	76	-36	.	.	.	.
CC(=O)N(C)C[C@H]1Oc2cc(C#CC3CCCC3)ccc2S(=O)(=O)N([C@@H](C)CO)C[C@@H]1C	-3	93	-32	.	.	.	.
Cc1noc(C)c1S(=O)(=O)Nc1ccc2c(c1)C(=O)N([C@@H](C)CO)C[C@@H](C)[C@H](CN(C)C(=O)Nc1ccc(C(F)(F)F)cc1)OCCCC[C@H](C)O2	-2	98	-32	.	.	.	.
CCCC#Cc1ccc([C@@H]2[C@@H](C#N)N(C(=O)C3CCC3)[C@@H]2CO)cc1	-19	99*	-14	99*	28	30	33*
COc1ccc(CN(C)C[C@H]2OCCCC[C@@H](C)Oc3ccc(NS(=O)(=O)c4ccc(Cl)cc4)cc3C(=O)N([C@@H](C)CO)C[C@H]2C)cc1	6	?	-59	82	68	38*	106*
O=C(Nc1ccccc1)N1CCCCN2[C@H](C1)[C@@H](c1ccc(C#Cc3ccccc3)cc1)[C@@H]2CO	14	60	-29	.	.	.	.
O=S(=O)(c1cccs1)N1CCCCN2[C@@H](CO)[C@H](c3ccc(Br)cc3)[C@@H]2C1	30	103*	-24	105*	32	-6	25
C[C@@H]1CN([C@@H](C)CO)C(=O)c2cc(NC(=O)Nc3ccc(C(F)(F)F)cc3)ccc2O[C@@H](C)CCCCO[C@H]1CN(C)S(=O)(=O)c1ccc(Cl)cc1	5	103*	-52	110*	109*	-15	15
C[C@@H]1CCCCO[C@@H](CN(C)CC2CCCCC2)[C@@H](C)CN([C@@H](C)CO)C(=O)c2cc(NC(=O)Nc3ccccc3)ccc2O1	8	125*	-69	104*	92	23	103*
CNC[C@@H]1Oc2ncc(C#Cc3ccc(F)cc3)cc2C(=O)N([C@H](C)CO)C[C@@H]1C	3	27	11	.	.	.	.
Cc1ccc(-c2ccc3c(c2)O[C@H](CN(C)Cc2cccnc2)[C@@H](C)CN([C@@H](C)CO)S3(=O)=O)cc1	-3	119*	-83*	106*	97*	50*	105*
COCCNC(=O)C[C@@H]1CC[C@@H]2[C@@H](COc3ccc(NC(=O)C4CCCC4)cc3C(=O)N2C)O1	-4	4	15	.	.	.	.
CCC(=O)N1CC[C@@H]2[C@H]1c1cc(-c3ccc(OC)cc3)ccc1N(C)[C@H]2CO	7	94	-7	.	.	.	.
COCC(=O)N(C)C[C@@H]1Oc2cc(-c3ccc(F)cc3)ccc2S(=O)(=O)N([C@@H](C)CO)C[C@H]1C	-3	-12	-6	.	.	.	.
CC(C)CC#Cc1cnc2c(c1)C(=O)N([C@@H](C)CO)C[C@@H](C)[C@H](CN(C)C(=O)Nc1cc(F)ccc1F)O2	-8	115*	-76	101*	100*	13	74*
N#Cc1cccc(-c2ccc3c(c2)[C@@H]2[C@@H](CCN2C(=O)c2ccc4c(c2)OCO4)[C@@H](CO)N3)c1	-10	88	-14	.	.	.	.
COc1ccc(-c2ccc([C@@H]3[C@@H](C#N)N(C(=O)C4CCCC4)[C@H]3CO)cc2)cc1	8	42	-21	.	.	.	.
C[C@@H]1CN([C@@H](C)CO)S(=O)(=O)c2ccc(-c3cccc(C#N)c3)cc2O[C@@H]1CN(C)C(=O)C1CC1	0	44	-13	.	.	.	.
COc1cccc(C#Cc2ccc([C@@H]3[C@@H](C#N)N(C(=O)C4CC4)[C@H]3CO)cc2)c1	-5	91	-40	.	.	.	.
CO[C@H]1CN(C)C(=O)c2ccc(NC(=O)C3CCC3)cc2OC[C@H](C)N(CC2CCCCC2)C[C@H]1C	.	26	-16	.	.	.	.
C[C@H]1CN([C@@H](C)CO)C(=O)c2cccc(NC(=O)CCCCCC(=O)Nc3ccccc3N)c2O[C@H]1CN(C)Cc1ccncc1	2	.	23	.	.	.	.
C[C@H](CO)N1C[C@H](C)[C@H](CN(C)C(=O)Nc2ccc(C(F)(F)F)cc2)OCCCC[C@H](C)Oc2ccc(NS(=O)(=O)c3ccccc3)cc2C1=O	7	?	-50	90	103*	-10	-1
CC(=O)N(C)C[C@@H]1Oc2ncc(-c3cccnc3)cc2C(=O)N([C@@H](C)CO)C[C@@H]1C	-3	40	34	.	.	.	.
SMILES	C diff HTS	T cruzi growth-1	Pf Dd2 inh	T cruzi growth-2	T cruzi growth-3	3T3 cytotox	3T3 cytotox 2
CN1C(=O)c2cc(NC(=O)c3ccc(F)c(F)c3)ccc2OC[C@@H]2O[C@@H](CC(=O)N[C@@H]3CCN(Cc4ccccc4)C3)CC[C@H]21	9	101*	.	108*	64	1	0
Cc1ccc(S(=O)(=O)N(C)C[C@@H]2OCCCC[C@@H](C)Oc3ccc(NS(=O)(=O)c4ccc(F)cc4)cc3C(=O)N([C@H](C)CO)C[C@@H]2C)cc1	-1	30	-1	.	.	.	.
C[C@@H]1CCCCO[C@H](CN(C)Cc2ccncc2)[C@H](C)CN([C@@H](C)CO)C(=O)c2cc(NC(=O)c3ccccc3)ccc2O1	-3	12	-32	.	.	.	.
COCC(=O)N(C)C[C@H]1Oc2ncc(C#CC3(O)CCCC3)cc2C(=O)N([C@@H](C)CO)C[C@H]1C	2	30	14	.	.	.	.
COc1ccc2c3c([nH]c2c1)[C@@H](CO)N(C(=O)c1ccncc1)CC31CN(C(=O)c2ccncc2)C1	-10	.	-5	.	.	.	.
Cc1ccc(S(=O)(=O)N(C)C[C@@H]2OCCCC[C@H](C)Oc3ccc(NC(=O)C4CCCCC4)cc3C(=O)N([C@H](C)CO)C[C@@H]2C)cc1	-3	80	-73	.	.	.	.
C[C@@H]1CN([C@@H](C)CO)C(=O)Cc2cc(NC(=O)Cc3ccccc3)ccc2O[C@H]1CN(C)Cc1ccc2c(c1)OCO2	0	79	-25	.	.	.	.
CC(C)NC(=O)N(C)C[C@@H]1Oc2cc(-c3ccncc3)ccc2S(=O)(=O)N([C@@H](C)CO)C[C@@H]1C	2	103*	-7	84	53	6	23
O=C(C[C@H]1CC[C@@H](NC(=O)c2cccc(F)c2)[C@H](CO)O1)NCc1ccc(Oc2ccccc2)cc1	-8	17	18	.	.	.	.
O=C(C[C@H]1CC[C@@H](NS(=O)(=O)c2ccccc2)[C@@H](CO)O1)NCc1ccncn1	5	123*	-2	101*	17	2	3
